An excerpt weighted towards active compounds, which were near 4.1% of everything screened.
MPTP block – blocks calcium-induced mitochondrial swelling | isolated mouse mitochondria, Ca2+ swelling absorbance, 30 min | inhibition, % at 10 µM | hit rate 1.4% among 360,000 | AID 602449;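 active = inhibition of 50% or more, scaled per plate between neutral and stimulator controls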
MIN6 prolif – inducers of beta-cell replication in MIN6 cells; MIN6 cells proliferation, ATPlite luminescence, 48 h; cells starved in 0.2% serum; 100% = growth in 10% serum; hit rate 0.29% among 330,000; proliferation, % at 10 µM;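 active = compounds whose signal lies at least 3.5 SD above the mean of all wells on their plate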
FAS-TE inh – inhibitors of human fatty acid synthase thioesterase domain. inhibition, % at 15 µM. recombinant FAS-TE, OMFH fluorogenic substrate, fluorescence endpoint. AID 602261. hit rate 0.67% among 360,000. P49327;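 active = compounds whose normalised, plate-corrected inhibition of enzyme fluorescence in the single-dose primary screen is 50% or more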
p-CIP stab down – compounds decreasing mouse p/CIP protein stability; F442A p/CIP-EGFP cells, EGFP fluorescence, 16 h; decrease of EGFP signal, % at 10 µM; Q05BA5; hit rate 0.01% among 290,000;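 active = EGFP signal decrease of at least 30% at 10 µM or well 3 SD below plate mean, unless failing retest; inactive = the rest, including hits failing retest or dose response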
Target sequence (Q05BA5 1-1403): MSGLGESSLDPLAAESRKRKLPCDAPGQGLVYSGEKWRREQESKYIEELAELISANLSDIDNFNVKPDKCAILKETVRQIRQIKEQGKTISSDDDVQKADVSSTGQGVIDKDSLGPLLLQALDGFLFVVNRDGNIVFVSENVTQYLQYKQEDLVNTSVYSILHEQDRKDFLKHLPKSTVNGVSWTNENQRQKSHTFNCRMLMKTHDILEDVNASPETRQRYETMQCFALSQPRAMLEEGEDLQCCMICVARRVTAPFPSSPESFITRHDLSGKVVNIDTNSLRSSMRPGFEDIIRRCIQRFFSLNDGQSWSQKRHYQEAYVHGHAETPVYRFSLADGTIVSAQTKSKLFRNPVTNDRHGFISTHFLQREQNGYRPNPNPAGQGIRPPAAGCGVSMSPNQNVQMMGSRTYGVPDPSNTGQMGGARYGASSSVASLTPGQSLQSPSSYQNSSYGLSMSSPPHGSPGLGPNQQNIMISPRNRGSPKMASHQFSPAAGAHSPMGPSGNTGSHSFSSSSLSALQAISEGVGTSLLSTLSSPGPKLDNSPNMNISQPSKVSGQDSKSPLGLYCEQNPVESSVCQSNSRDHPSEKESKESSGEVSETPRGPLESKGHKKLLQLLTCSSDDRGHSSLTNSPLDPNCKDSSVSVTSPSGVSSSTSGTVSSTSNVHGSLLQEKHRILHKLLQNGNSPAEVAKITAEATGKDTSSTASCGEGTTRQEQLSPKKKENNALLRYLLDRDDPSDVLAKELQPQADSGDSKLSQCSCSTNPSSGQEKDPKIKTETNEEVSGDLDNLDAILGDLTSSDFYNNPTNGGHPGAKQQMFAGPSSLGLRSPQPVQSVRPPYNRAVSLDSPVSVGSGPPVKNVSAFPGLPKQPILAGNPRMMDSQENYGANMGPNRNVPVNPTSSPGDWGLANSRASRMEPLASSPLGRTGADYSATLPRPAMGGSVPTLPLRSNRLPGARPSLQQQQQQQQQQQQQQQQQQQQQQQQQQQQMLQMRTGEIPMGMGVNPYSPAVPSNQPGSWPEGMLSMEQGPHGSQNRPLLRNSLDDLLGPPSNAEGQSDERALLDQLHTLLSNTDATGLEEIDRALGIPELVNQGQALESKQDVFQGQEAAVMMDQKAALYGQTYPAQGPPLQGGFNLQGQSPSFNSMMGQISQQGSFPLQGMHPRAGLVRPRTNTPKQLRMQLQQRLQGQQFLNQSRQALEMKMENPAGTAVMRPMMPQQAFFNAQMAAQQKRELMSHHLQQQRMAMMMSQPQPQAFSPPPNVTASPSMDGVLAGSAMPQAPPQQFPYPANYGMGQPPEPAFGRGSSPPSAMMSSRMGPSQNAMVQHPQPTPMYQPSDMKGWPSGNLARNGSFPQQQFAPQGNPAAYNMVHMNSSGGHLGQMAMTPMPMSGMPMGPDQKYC
GRIN3A LBD mod – modulates the human NR3A ligand-binding domain | AID 1259313 | Tm shift relative to glycine control, % at 25 µM | NR3A LBD differential scanning fluorimetry, Tm shift; 0% = protein alone, 100% = glycine-bound protein | hit rate 2.5% among 340,000;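 active = melting temperature shift of at least 10% of the positive control shift, at one fixed dose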
Each line names hits and unclear results; the compound was inactive in the other large screens.

COC(=O)C12OCC34C(CC5C(C)=C(O)C(=O)CC5(C)C3C(O)C1O)OC(=O)C(OC(=O)C=C(C)C)C24 (stereo not given)	GRIN3A LBD mod 14.0 (no result: MIN6 prolif, p-CIP stab down)
CCc1nc2ccc(C(=O)NCC3CCCCC3)cn2c1N(C)Cc1ccc(OC)cc1	none (no result: MIN6 prolif, p-CIP stab down, GRIN3A LBD mod)
Cc1cc(-c2ccc(C)c(S(=O)(=O)NCCCN3CCN(c4ccccc4)CC3)c2)on1	none
Cc1ccc(/C=N/NC(=O)CCCOc2ccc(Cl)cc2Cl)cc1	GRIN3A LBD mod 12
CC1(C(=O)NS(=O)(=O)c2ccc(F)cc2F)CCN1C(=O)C/C=C/c1ccccc1 (stereo not given)	none (no result: MIN6 prolif, p-CIP stab down, GRIN3A LBD mod)
Fc1ccc2cc(-c3ccsc3)ncc2c1	GRIN3A LBD mod 34.6 (no result: p-CIP stab down)
COc1ccc(N2CCN(C(=O)c3ccc(NC(=O)C4=CSCCO4)cc3)CC2)cc1	none
N#C/C(=C\c1c(Cl)cccc1Cl)c1nc2ccccc2[nH]1	none
COc1ccc(Nc2nc(Cl)nc(Nc3ccc(OC)cc3)n2)cc1	GRIN3A LBD mod 16.8
Cc1ccc(NC(NC(=O)c2cccs2)C(Cl)(Cl)Cl)cc1C (stereo not given)	GRIN3A LBD mod 11.6
O=C(N/N=C\c1c[nH]c2ccccc12)c1ccc(O)cc1	GRIN3A LBD mod 41.5
COc1ccc(NC(=O)CSc2cc(C)nc3c(-c4ccccc4)cnn23)cc1	GRIN3A LBD mod 64.1
Cc1cc(Cl)ccc1N=c1ssnc1Cl	GRIN3A LBD mod 24
Cc1cccc(NC(=O)c2c(O)c3ccccc3[nH]c2=O)c1	none
COC(=O)c1ccc(NC(=O)c2ccccc2N(C)S(=O)(=O)c2ccccc2)cc1	none
COc1ccc(-c2cn(CCc3c[nH]c4ccccc34)nn2)cc1	GRIN3A LBD mod 19
COc1ccccc1CCNC(=O)CSc1nnc2ccc(-c3ccncc3)nn12	none
Cc1ccc(C)c(C(=O)COC(=O)c2cc([N+](=O)[O-])ccc2N2CCOCC2)c1	none (no result: p-CIP stab down)
CCOC(=O)c1ccc2nc(NC(C)=O)sc2c1	none (no result: MIN6 prolif)
CC1(C(=O)NCc2ccco2)CCN1C(=O)C1(c2ccccc2)CC1 (stereo not given)	none (no result: MIN6 prolif, p-CIP stab down, GRIN3A LBD mod)
Cc1ccc(S(=O)(=O)N2CCCCC2CCNC(=O)C(=O)NCc2ccco2)cc1 (stereo not given)	GRIN3A LBD mod 18 (no result: p-CIP stab down)
CCc1nc2c(OCc3cccc(OC)c3)cccn2c1N(C)C(=O)c1ccc(OC)cc1	none (no result: MIN6 prolif, p-CIP stab down, GRIN3A LBD mod)
CN(C)C(=O)CCc1ccc2c3c([nH]c2c1)[C@]1(CCc2ccccc2)[C@@H](C(=O)N2CCCCC2)C[C@H](CC(=O)NCc2ccco2)C(=O)N1CC3	none (no result: MIN6 prolif, p-CIP stab down)
C=CCN(CC=C)S(=O)(=O)c1ccc2nsnc2c1	none
O=c1ccn([C@@H]2O[C@H](CNCc3ccc(-c4cc(C(F)(F)F)ccc4Cl)o3)[C@@H](O)[C@H]2O)c(=O)[nH]1	GRIN3A LBD mod 16.8 (no result: MIN6 prolif, p-CIP stab down)
O=C(COC(=O)c1cc(Br)ccc1O)Nc1ccc2c(c1)OCCO2	none (no result: p-CIP stab down)
Cc1nc2sccn2c(=O)c1S(=O)(=O)N1CCN(c2ccccc2F)CC1	none (no result: MIN6 prolif, p-CIP stab down, GRIN3A LBD mod)
CCOc1ccc(CCN2C(=S)N([C@@H](CC(C)C)CN3CCCC3CN3C(=S)NC[C@@H]3Cc3ccc(O)cc3)C[C@@H]2CC(C)C)cc1 (stereo not given in full)	GRIN3A LBD mod 12 (no result: MIN6 prolif, p-CIP stab down)
COc1ccc(Nc2nc(C)c3ccccc3n2)cc1	GRIN3A LBD mod 37.9
CCOC(=O)N1CCC(NC(=O)CC2C(=O)NCCN2Cc2ccccc2)CC1 (stereo not given)	none
Cc1cc(SCC(=O)Nc2ccccc2)n2ncc(-c3ccccc3)c2n1	GRIN3A LBD mod 31.7
C/C(=N\NC(=O)C1(C)CC1(Br)Br)c1cccc(NC(=O)c2ccc(C)o2)c1 (stereo not given)	GRIN3A LBD mod 11
O=C(Nc1nccs1)c1ccc(-c2ccc(F)c(Cl)c2)o1	GRIN3A LBD mod 13.8
CCCCCc1ccc(OCCC[n+]2ccccc2)c(CCCCC)c1	none
CC(=O)Nc1ccc(S(=O)(=O)NC2=C(N3CCN(c4ccc(F)cc4)CC3)C(=O)c3ccccc3C2=O)cc1	GRIN3A LBD mod 16
CCOC(=O)/C(=N\Nc1cccc(Cl)c1)Sc1nnc(-c2ccc(OC)cc2)n1C	GRIN3A LBD mod 13
Cc1cc(F)ccc1NCc1ccccc1[N+](=O)[O-]	none
O=S(=O)(O)c1cc(O)c(N=Nc2ccc(O)cc2O)c2ccccc12	GRIN3A LBD mod 13 (no result: MIN6 prolif, p-CIP stab down)
Cc1oc(-c2cc(F)ccc2F)nc1CN1CCN(c2ncnc3ccccc23)CC1	none
COc1ccc(-c2cccc(-c3cc(=O)oc4cc(OC)cc(OC)c34)c2)cc1	GRIN3A LBD mod 15 (no result: MIN6 prolif, p-CIP stab down)
NC(=O)c1cc2c(s1)-c1cc(Cl)ccc1SC2	GRIN3A LBD mod 46.7
Oc1ccc(C[C@H]2CNC(=S)N2CC2CCCN2C[C@H](Cc2ccccc2)N2C[C@H](Cc3ccc(O)cc3)N(CCc3ccccc3)C2=S)cc1 (stereo not given in full)	GRIN3A LBD mod 31 (no result: MIN6 prolif, p-CIP stab down)
COc1cccc(NC(=O)Cc2csc(NC(=O)Nc3ccccc3OC)n2)c1	GRIN3A LBD mod 29.0 (no result: p-CIP stab down)
COc1cc2cnc(-c3ccsc3)cc2cc1OC	none (no result: p-CIP stab down)
CCCN(C)C[C@@H]1Oc2ncc(Br)cc2C(=O)N([C@@H](C)CO)C[C@H]1C	none (no result: MIN6 prolif, p-CIP stab down, GRIN3A LBD mod)
Cc1ccc(N=c2ssnc2Cl)cc1	GRIN3A LBD mod 22
CCOC(=O)[C@]12CCCC=C1N(CCc1ccc(OC)c(OC)c1)C(=O)[C@H](CC(=O)NCCc1ccccc1OC)C2	none (no result: MIN6 prolif, FAS-TE inh, p-CIP stab down, GRIN3A LBD mod)
COc1ccccc1-c1ncn(Cc2cccc(-c3ccccc3)c2)c1-c1ccco1	none (no result: MIN6 prolif, FAS-TE inh, p-CIP stab down, GRIN3A LBD mod)
CN1/C(=C\C(=O)c2cccc([N+](=O)[O-])c2)Sc2ccccc21	GRIN3A LBD mod 12.4
O=C(Nc1ccc2ccccc2c1)c1cccc([N+](=O)[O-])c1	GRIN3A LBD mod 30
Cc1ccc(Nc2nc(-c3ccc(S(=O)(=O)N4CCCC4)cc3)cs2)cc1C	none
Cc1ccc(C(=O)/C=C/c2c[nH]c3ccccc23)cc1	GRIN3A LBD mod 28
CCOc1ccc(CCN2C(=S)N([C@@H](CC(C)C)CN3CCCC3CN3C(=S)NC[C@@H]3CC(C)C)C[C@@H]2Cc2ccc(O)cc2)cc1 (stereo not given in full)	none (no result: MIN6 prolif, p-CIP stab down)
COC(CNC(=O)c1ccc2nc(-c3cccs3)c(-c3cccs3)nc2c1)OC	GRIN3A LBD mod 16
O=C(NCC(O)c1nc2ccccc2[nH]1)c1cc([N+](=O)[O-])ccc1F (stereo not given)	none (no result: MIN6 prolif, p-CIP stab down, GRIN3A LBD mod)
CCOC(=O)C(=O)NNc1ccc(Cl)cc1	none
COc1cc2c(cc1NC(=O)/C=C/c1cc(OC)c(OC)c(OC)c1)oc1ccccc12	GRIN3A LBD mod 27
COCCN=c1scc(-c2ccco2)n1/N=C/c1ccc(O)c(O)c1O	none
CCNCc1cc(Cl)c(OCc2ccccc2)c(OCC)c1	none
Cn1c(/N=C(\N)c2ccccc2)nc2ccccc21	none (no result: MIN6 prolif, p-CIP stab down, GRIN3A LBD mod)
Cc1ccc(NC(=S)N2CCCC2)cc1Cl	none
Nc1sccc1C(=O)N1CCN(c2ccccc2)CC1	none (no result: MIN6 prolif, FAS-TE inh, p-CIP stab down, GRIN3A LBD mod)
O=c1c2cc(N3CCOCC3)ccc2[nH]c(=S)n1Cc1ccc(Cl)cc1	GRIN3A LBD mod 37.9
O=c1[nH]c(O)c(/C=C2\C=Nc3ccc(Br)cc32)[nH]1	GRIN3A LBD mod 42
O=C1NC(=Nc2ccc(O)cc2)S/C1=C/c1ccco1	GRIN3A LBD mod 12.7
C/C=C/c1cccc(-c2nc(C(=O)NC3CCC3)cc3c2[C@H](CCO)N(S(=O)C(C)(C)C)C3)c1 (stereo not given in full)	none (no result: MIN6 prolif, p-CIP stab down, GRIN3A LBD mod)
COc1ccc(CN2C(=O)CSCC2(C)C(=O)Nc2ccc3c(c2)OCCO3)cc1 (stereo not given)	none (no result: MIN6 prolif, FAS-TE inh, p-CIP stab down, GRIN3A LBD mod)
O=C(Nc1cccnc1)c1cnn2c(C(F)F)cc(C3CC3)nc12	none
CCOC(=O)c1cc(CC)sc1NC(=O)c1ccc2c(c1)OCCO2	none
Fc1ccccc1Nc1nc2ccccc2o1	GRIN3A LBD mod 33.9
O=S(=O)(c1cccc(F)c1)N1CCN(C(=S)NCc2ccccc2)CC1	none

Assay outcomes (PubChem BioAssay)
